Screening results from PubChem BioAssay.
Rows were chosen to be rich in hits. Some 2.9% of all compounds tested hit in one or more screens of this group.
A549 tox = kills or reduces viability of A549 cells in Nrf2 counter-screen. A549 ARE-Fluc cells, CellTiter-Fluor viability, 18-24 h. Potency, µM (doses to about 46 µM), hits mostly inhibitors. 390,000 tested, 0.16% active
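A549 ARE_Fluc cells in 5% FBS OPTI-MEM were exposed to compounds in concentration-response for 18-24 h at 37 deg C. Viability was read by CellTiter-Fluor fluorescence (Ex 405/Em 525) after 30 min, before the luciferase read.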
Nrf2 ARE act = activators of Nrf2 (ARE) signaling; AREc32 ARE-luciferase reporter (MCF7-derived line), luminescence, 24 h; Potency, µM (highest dose often 46.1 µM), most hits filed as activators; 410,000 tested, 0.31% active; further: nearly all actives have a fitted effect of over 65% in size
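AREc32 cells carrying an ARE-driven firefly luciferase, 1000 cells/well in OPTI-MEM with 5% FBS, dosed after overnight attachment and incubated 24 hr at 37 deg C. Steady-Glo luminescence read after 30 min at RT.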
ATXN viability = viability counter-screen for ATXN expression inhibitors; S2 cells (HEK-293 line with an ATXN2-luciferase reporter) viability, CellTiter-Fluor protease fluorescence, 24 h; Potency, µM (highest dose often 56.7 µM), hits mostly cytotoxic; 400,000 tested, 0.49% active; AID 651635; further: nearly all actives have a fitted effect of over 40% in size
ATXN2 expr inh = reduces ATXN2 reporter expression in HEK-293 cells; Potency, µM (doses to about 57 µM), actives largely listed as inhibitors; HEK-293 ATXN2-luciferase reporter, luminescence, 24 h; 360,000 tested, 0.72% active; further: nearly all actives have a fitted effect of over 55% in size
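ATXN2-luciferase reporter cells (luciferase flanked by upstream and downstream ATXN2 gene portions) were treated 24 h at 37 °C with compounds at up to 57 uM. SteadyGlo luminescence gave expression; GF-AFC fluorescence gave viability.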
Nrf2 inh = Nrf2 pathway inhibition. A549 ARE-Fluc reporter, luciferase luminescence, 18-24 h. 360,000 tested, 2.1% active. Potency, µM (titrated, usually from 46 µM), usual class: inhibitors; further: nearly all actives have a fitted effect of over 60% in size
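Reporter: ARE-Fluc in A549. Exposure: 18-24 h, 37 °C, 5% CO2, 5% FBS OPTI-MEM. Readouts: fluorescent cytotoxicity (CellTiter-Fluor), then luminescent Nrf2 signal after BugLite.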
Numbers stand for hits; n = inactive; u = inconclusive; x = not tested or not shown; ! = repeats disagree; [ ] = another dose, or the depositor's remark. The call rests on the fitted dose curve; in most records, active means well fitted curve in the direction sought with a large enough effect; inconclusive means small, poorly fitted or top-dose-only effect, or another doubt; inactive means no such curve, though single readings can be large; an effect the other way counts as inactive or inconclusive.

SMILES	A549 tox	Nrf2 ARE act	ATXN viability	ATXN2 expr inh	Nrf2 inh
Cc1cccc(NC(=O)C2CCN(S(=O)(=O)c3cccs3)CC2)c1	n	n	n	n	n
CC(=O)c1cccc(NC(=O)Nc2ccc3c(c2)N(C)C(=O)CS3)c1	n	n	u	u	13µM
O=C1Nc2ccccc2Nc2ccc([N+](=O)[O-])cc21	n	n	u	n	10.3µM
COC(=O)Cc1ccc(NC(=S)NCc2ccc(F)cc2)cc1	n	n	n	n	n
O=C(CSCc1ccco1)c1cccs1	n	n	n	n	u
COc1cc(Cl)c(C)cc1NC(=O)NC1COc2ccccc2C1 (stereo unspecified)	n	n	x	x	x
O=C(Nc1ccc(NC(=O)c2ccco2)cc1)c1ccco1	n	n	n	n	n
CCCCCc1c(C)[nH]c2nc3ccccc3n2c1=O	n	n	n	n	u
CC1CCCCC1NC(=O)c1nn(C)c(=O)c2ccccc12 (stereo unspecified)	n	n	n	n	n
O=C(Nc1cc2nn(-c3ccccc3)nc2cc1Cl)c1ccco1	n	1µM	n	n	x
CN1CCCN(C(=O)C2CCC(C(=O)N3CCCN(C)CC3)CC2)CC1 (stereo unspecified)	n	n	n	n	n
O=C(Nc1ccccc1)Nc1nnc(CSCc2ccccc2Cl)s1	n	n[9.22 µM]	u	u	u
O=C(NC1CCCC1)C1CCN(C(=O)c2cccc(Cl)c2)CC1	n	n	n	n	n
CN(C)CCOCCOc1ccc(Cl)cc1C(C)(C)C	n	n	n	n	n
CCOC(=O)c1ccc(NC(=O)Cn2ncc(Cl)c(Cl)c2=O)cc1	n	u	u	u	u
O=C(c1ccc(F)cc1)N1CCC(c2nc(-c3ccc(S(=O)(=O)N4CCCC4)cc3)no2)CC1	n	n	x	x	n
CSc1cccc(NC(=O)c2ccc(CN3CCc4ccccc4C3)cc2)c1	n	n	n	u	u
CN(C)CCC(=O)N1C/C(=C/c2ccccc2)C(=O)/C(=C\c2ccccc2)C1	n	n	4.2µM	2.1µM	u
Cc1cc(-c2cccs2)c2c(N)c(C(=O)c3ccc4c(c3)OCO4)sc2n1	u	n	x	n	u
Cc1nc(Nc2ccccc2)sc1C	n	n	n	n	n
COc1cccc(-c2ccc(C#N)c(SCC(=O)NCc3ccco3)n2)c1	n	n	n	n	n
CC(=O)Nc1ccc(NC(=O)CCc2nc3sc4c(c3c(=O)[nH]2)CCCC4)cc1	n	n	n	n	n
CC(C(=O)O)N1CCCCC1 (stereo unspecified)	n	n	n	n	n
CCCCCn1c(SCc2cccc(C)c2)nc2c1c(=O)[nH]c(=O)n2C	n	n	n	n	u
Cc1cccc(Cc2cnc(NC(=O)C3Cc4ccc(C)cc4C(=O)O3)s2)c1 (stereo unspecified)	n	n	n	n	n
SMILES	A549 tox	Nrf2 ARE act	ATXN viability	ATXN2 expr inh	Nrf2 inh
CC(C)(C)C(=O)Nc1ccc(Cc2ccncc2)cc1	n	n	n	n	n
Cc1ccc(NC2=CC(=O)C(=O)c3ccccc32)c(C)c1	n	n	u	x	u
CC(C)(C)N(Cc1ccc2c(c1)OCO2)C(=O)/C=C\S(=O)c1ccccc1 (stereo unspecified)	n	n	u	16µM	u
Cc1nc(SCC(=O)Nc2nc3ccccc3s2)c(C#N)c(C)c1C	n	n	x	n	4.6µM
C/C(=N\NC(=O)c1nnn(-c2nonc2N)c1CN1CCc2ccccc21)c1ccccc1O	n	n	u	x	12µM
CCCn1c(C2CCCN2c2nc(-c3cccc(Br)c3)cs2)nc2ccccc21 (stereo unspecified)	n	n	22.4µM	n	n
CCC(C)C(=O)Nc1nc(C)c(-c2csc(Nc3ccc(Cl)cc3)n2)s1 (stereo unspecified)	u	n	n	n	16µM
Clc1ccc2c(NCc3cccs3)ncnc2c1	n	n	n	x	16.4µM
Cc1cc(C)c(-n2c(SCCS(=O)(=O)c3ccc(F)cc3)n[nH]c2=O)c(C)c1	n	8.9µM	u	n	n
Cc1ccccc1-c1noc(N)c1C#N	n	18µM	n	n	n
Cc1ccc(Oc2cc([N+](=O)[O-])cc3c2C(=O)Nc2ccccc2O3)cc1	n	n	n	n	15µM
O=C(NCc1ccccc1F)c1ccc2c(c1)OCO2	n	n	n	n	n
CN(C(=O)C(C)(C)C)c1ccc(OCC(=O)N2CCc3ccccc3C2)cc1	n	n	n	n	10µM
Oc1ccc(CNc2ccc(F)cc2F)c2cccnc12	n	x	x	x	10µM
O=C(Nc1nnc(C2CC2)o1)c1ccc(S(=O)(=O)N2CCCc3ccccc32)cc1	n	n	u	16µM	10µM
CCN(CC1COc2ccccc2O1)C(=S)NCCCN(C)C (stereo unspecified)	n	n	n	n	n
COc1cccc(OCc2cc(C(=O)N3CCC(C(O)C(C)C)CC3)no2)c1 (stereo unspecified)	n	n	n	n	n
Cc1nc(-c2ccccc2)sc1-c1nc(-c2cccnc2)ncc1S(=O)(=O)c1ccccc1	u	n	n	n	23µM
CCc1ccc(C(=O)N2CCC(c3nc(-c4ccc(S(=O)(=O)N5CCCC5)cc4)no3)CC2)cc1	n	n	x	x	11.6µM
CC(C)(C)CC(C)(C)c1ccc(O)c(Cc2ccc(Cl)cc2Cl)c1	n	n	28µM	22µM!	u
O=C(COc1ccc(Cl)cc1Cl)Nc1ccc(CN2CCOCC2)cc1	n	n	n	n	u
CCOc1ccc(N2CC(c3nc4ccccc4n3CCCOc3ccccc3OC)CC2=O)cc1 (stereo unspecified)	u	n	17.8µM	u	u
Cc1nc(N2CCN(C(=O)c3ccco3)CC2)c2c3c(sc2n1)CCCC3	n	n	u	u	u
NC(=O)[C@H]1CC2(CC(c3cccc(NC(=O)COc4ccc(Cl)cc4)c3)=NO2)CN1C(=O)c1ccc(Cl)cc1 (stereo partly specified)	u	n	u	u	25.9µM
CCCN1C(=O)/C(=C2/C=Cc3ccccc3N2CC)SC1=S	15µM	n	u	n[11.3 µM]	n
O=C(Nc1nnc(C2CC2)s1)C1Cc2ccccc2CN1C(=O)c1ccco1 (stereo unspecified)	n	n	u	n	n
C/C(=N/Nc1ccnc2cc(Cl)ccc12)c1ccc(N)cc1	n	n	25µM	n	n
C=CCn1cc(/C=N/Nc2nc3ccccc3[nH]2)c2ccccc21	n	n	u	n	n
FC(F)(F)c1ccc(N2CCN(c3cc(-c4ccccc4)nc4ncnn34)CC2)nc1	u	n	n	u	15µM
COc1ccc(Cl)cc1NC(=S)NC(=O)c1ccco1	n	10µM	n	n	n
